PubChem BioAssay
Active and inactive are the calls of the source. Unless noted, the rule behind the calls is not given here.

Tests used:
[1] = compound effects on lung adenocarcinoma cell viability – A549, calcein-AM fluorescence, 48 h, basal, profiling panel (AID 1162); conditions: higher = more signal; note: test concentration not given here
[2] = compound effects on differentiated 3T3-L1 adipocyte viability – cell-based, 3T3-L1 adipocytes, calcein-AM fluorescence, 48 h, basal, profiling panel (AID 1163); conditions: 3T3-L1 adipocytes viability, higher = more signal; note: test concentration not given here
[3] = compound effects on hepatocellular carcinoma cell viability – HepG2, calcein-AM fluorescence, 48 h, basal, profiling panel (AID 1164); conditions: higher = more signal; note: test concentration not given here
[4] = compound effects on multiple myeloma cell viability – MM1S, calcein-AM fluorescence, 48 h, basal, profiling panel (AID 1165); conditions: higher = more signal; note: test concentration not given here
[5] = calcein-AM signal in unstimulated myeloma cells – cell-based, calcein-AM fluorescence, 48 h, PK04 Diversity Set, profiling panel (AID 1166); conditions: RPMI8226 myeloma viability, higher = more signal;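 note: cells grown under basal conditions without added stimulus; test concentration not given here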
[6] = JC-1 mitochondrial signal, unstimulated HepG2 cells – cell-based, JC-1 fluorescence, 24 h, 100 nL compound, profiling panel (AID 1167); conditions: HepG2 mitochondrial potential, higher = more signal; note: test concentration not given here
[7] = JC-1 mitochondrial signal, unstimulated adipocytes – cell-based, JC-1 fluorescence, 3T3-L1 adipocytes, 24 h, 100 nL compound, profiling panel (AID 1168); conditions: JC-1 mitochondrial fluorescence, higher = more signal, called active from +8 up or from −8 down; note: test concentration not given here
[8] = JC-1 mitochondrial signal, unstimulated myeloma cells – cell-based, JC-1 fluorescence, RPMI8226, 24 h, 100 nL compound, profiling panel (AID 1169); conditions: JC-1 mitochondrial potential fluorescence, higher = more signal; note: test concentration not given here
[9] = JC-1 mitochondrial signal, unstimulated MM1S myeloma – cell-based, JC-1 fluorescence, 24 h, 100 nL compound, profiling panel (AID 1170); conditions: MM1S mitochondrial potential, higher = more signal; note: test concentration not given here
[10] = resazurin metabolic signal in A549 cells – cell-based, resazurin fluorescence, 24 h, PK04 Diversity Set, profiling panel (AID 1171); conditions: A549 viability, higher = more signal, called active from +8 up or from −8 down; note: test concentration not given here
[11] = resazurin metabolic signal in HepG2 cells – cell-based, resazurin fluorescence, 24 h, PK04 Diversity Set, profiling panel (AID 1172); conditions: HepG2 viability, higher = more signal; note: test concentration not given here
[12] = budding yeast growth changes without added modifier – OD600, strain BY4716, 24 h, basal condition, primary screen (AID 1173); conditions: S. cerevisiae BY4716 growth, OD600, 24 h; higher = more signal, called active from +8 up or from −8 down
[13] = viability profiling in MM1S myeloma cells – cell-based, resazurin fluorescence, basal, 24 h, PK04 Diversity Set, profiling panel (AID 1174); conditions: higher = more signal, called active from +8 up or from −8 down; note: test concentration not given here
[14] = target: Dihydroorotate dehydrogenase (quinone), mitochondrial (Plasmodium falciparum (isolate 3D7)) (UniProt Q08210); assay: inhibition of P. falciparum DHODH – biochemical, C-terminal His tag, absorbance 600 nm, primary screen (AID 1175); conditions: PfDHODH enzyme, DCIP absorbance 600 nm; higher = more signal, called active from +8 up or from −8 down;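 note: recombinant parasite enzyme with a five histidine tag at its C terminus; test concentration not given here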
Chain of Dihydroorotate dehydrogenase (quinone), mitochondrial (Plasmodium falciparum (isolate 3D7)) (Q08210 whole entry, looked up): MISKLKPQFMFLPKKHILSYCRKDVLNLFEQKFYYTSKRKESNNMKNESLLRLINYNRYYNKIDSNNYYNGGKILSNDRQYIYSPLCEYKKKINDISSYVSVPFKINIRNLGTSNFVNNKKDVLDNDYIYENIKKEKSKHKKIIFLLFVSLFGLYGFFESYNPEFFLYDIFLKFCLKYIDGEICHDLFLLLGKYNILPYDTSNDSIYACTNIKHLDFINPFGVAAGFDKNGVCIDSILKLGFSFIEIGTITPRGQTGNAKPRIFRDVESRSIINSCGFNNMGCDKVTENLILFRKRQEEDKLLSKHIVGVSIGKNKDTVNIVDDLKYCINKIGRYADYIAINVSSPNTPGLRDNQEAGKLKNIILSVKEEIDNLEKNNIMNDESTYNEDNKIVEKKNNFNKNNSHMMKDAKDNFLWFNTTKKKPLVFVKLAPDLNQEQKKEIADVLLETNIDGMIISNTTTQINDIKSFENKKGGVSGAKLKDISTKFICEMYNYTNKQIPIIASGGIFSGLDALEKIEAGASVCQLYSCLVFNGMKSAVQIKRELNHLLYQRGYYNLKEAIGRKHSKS

[15] = inhibition of PAO1 biofilm formation – strain PAO1, LB-PBS medium, absorbance 600 nm, primary screen (AID 1176); note: test concentration not given here; conditions: P. aeruginosa PAO1 growth/biofilm, A600, 12 h; higher = more signal
[16] = growth modulation of vineyard yeast isolate – strain RM11-1a, OD600, basal, 24 h, primary screen (AID 1177);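 note: cultures grown under basal conditions with no added stressor; test concentration not given here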; conditions: S. cerevisiae RM11-1a growth, OD600, 24 h; higher = more signal, called active from +8 up or from −8 down
[17] = growth of efflux-deficient E. coli DRC39 – strain DRC39, OD650, 24 h, E. coli filamentation inducers, primary screen (AID 1178);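 note: growth measured as culture turbidity by optical density at 650 nm; test concentration not given here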; conditions: E. coli DRC39 acrAB, higher = more signal, called active from +8 up or from −8 down
[18] = growth of efflux-deficient E. coli DRC39 – strain DRC39, OD650, 48 h, E. coli filamentation inducers, primary screen (AID 1179);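 note: screen aims at cell division blockers that make cells filament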; conditions: E. coli DRC39 delta-acrAB growth, higher = more signal, called active from +8 up or from −8 down
[19] = viability profiling in RPMI8226 myeloma cells – cell-based, resazurin fluorescence, basal, 24 h, PK04 Diversity Set, profiling panel (AID 1180); conditions: higher = more signal;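 note: RPMI8826 multiple myeloma cell line at 5000 cells per well; test concentration not given here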
[20] = target: E3 ubiquitin-protein ligase XIAP (Homo sapiens) (UniProt P98170); assay: small molecules binding XIAP protein – biophysical, small-molecule microarray, fluorescence 635 nm, primary screen (AID 1181); conditions: higher = more signal;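 note: score merges 667 nm emission and signal to noise over triplicate slides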
Chain of E3 ubiquitin-protein ligase XIAP (Homo sapiens) (P98170 whole entry, looked up): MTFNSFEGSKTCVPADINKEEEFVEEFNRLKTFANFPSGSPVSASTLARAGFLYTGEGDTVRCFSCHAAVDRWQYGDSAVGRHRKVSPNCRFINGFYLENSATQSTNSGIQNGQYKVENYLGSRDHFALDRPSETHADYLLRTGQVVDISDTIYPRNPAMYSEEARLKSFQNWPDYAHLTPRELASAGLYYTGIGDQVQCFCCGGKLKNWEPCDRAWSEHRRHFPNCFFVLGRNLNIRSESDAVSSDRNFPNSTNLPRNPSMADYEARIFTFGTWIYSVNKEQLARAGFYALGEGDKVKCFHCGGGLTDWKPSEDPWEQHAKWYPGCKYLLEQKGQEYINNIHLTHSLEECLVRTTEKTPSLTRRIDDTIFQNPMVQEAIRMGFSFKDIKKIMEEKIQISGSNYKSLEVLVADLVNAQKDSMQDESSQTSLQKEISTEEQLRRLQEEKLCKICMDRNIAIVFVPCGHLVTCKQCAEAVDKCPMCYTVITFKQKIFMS

SMILES | z-score [1] | z-score [2] | z-score [3] | z-score [4] | z-score [5] | z-score [6] | z-score [7] | z-score [8] | z-score [9] | z-score [10] | z-score [11] | z-score [12] | z-score [13] | composite z-score [14] | z-score [15] | z-score [16] | z-score [17] | z-score [18] | z-score [19] | composite z-score [20]
COCCOC(=O)N1C(=O)[C@@]2(c3cc(C#CCC(C(=O)OC)C(=O)OC)ccc31)[C@H](C(N)=O)[C@H]1C(=O)O[C@H](c3ccccc3)[C@H](c3ccccc3)N1[C@@H]2c1ccc(OCCO)cc1 | -0.0635 | 0.0923 | 0.103 | -2.16 | -3.21 | -1.47 | 0.47 (inactive) | -1.09 | -1.26 | 0.214 (inactive) | 0.58 | 1.53 (inactive) | -0.456 (inactive) | -0.383 (inactive) | 2.88 (inactive) | 3.39 (inactive) | 0.71 (inactive) | 0.108 (inactive) | -1.81 | 0.0251
C=CCC(OC(C)=O)[C@@H]1[C@@H](N(Cc2ccc(-c3cccc(C(F)(F)F)c3)o2)C(=O)c2cccc3ccccc23)c2cc(OCCCO)ccc2N1C(=O)c1ccc2ccccc2c1 (stereo not given in full) | 0.281 | 2.03 | 0.723 | -0.21 | -1.99 | 2.7 | -0.689 (inactive) | -0.556 | -0.102 | -0.453 (inactive) | -0.0598 | -0.988 (inactive) | -0.416 (inactive) | -0.0361 (inactive) | -0.464 (inactive) | 0.204 (inactive) | 0.807 (inactive) | 0.489 (inactive) | -0.311 | -0.04
C=CCC(OC(C)=O)[C@@H]1[C@@H](N(Cc2cccc3ccccc23)C(=O)c2cccc3ccccc23)c2cc(OCCCO)ccc2N1C(=O)Cc1ccc2ccccc2c1 (stereo not given in full) | -0.612 | -0.151 | -0.663 | 0.0031 | -1.9 | 2.09 | -0.0423 (inactive) | 0.00587 | -0.00493 | -0.0737 (inactive) | 0.414 | -0.599 (inactive) | -0.41 (inactive) | -0.373 (inactive) | -0.723 (inactive) | -0.0264 (inactive) | 0.632 (inactive) | 0.334 (inactive) | -0.0924 | 0.452
COC(=O)[C@@]1(Cc2ccc(F)cc2)[C@H]2c3cc(C(=O)N4CCCC4)n(CCO)c3C[C@H]2CN1C(=O)c1ccccc1 | 0.448 | -0.35 | -0.885 | 0.309 | -0.929 | 1.04 | 0.379 (inactive) | -0.249 | -0.996 | 0.11 (inactive) | -0.31 | 0.894 (inactive) | -1.38 (inactive) | -0.757 (inactive) | -0.278 (inactive) | 0.302 (inactive) | 0.0412 (inactive) | -0.654 (inactive) | -0.908 | -0.16
CCOC(=O)C[C@H]1[C@H](OC(=O)c2ccc(C(=O)c3ccccc3)cc2)[C@@H](NC(=O)c2ccc3ccccc3c2)c2cc(OCCCO)ccc2N1C(=O)c1ccc2ccccc2n1 | 1.54 | 0.0263 | 0.664 | 0.393 | -0.693 | 2.63 | 0.978 (inactive) | -0.0974 | 1.75 | 0.298 (inactive) | 0.213 | -0.628 (inactive) | 0.64 (inactive) | 0.824 (inactive) | -0.595 (inactive) | 0.351 (inactive) | 0.571 (inactive) | 0.534 (inactive) | 0.395 | -0.0726
CC(=O)n1cc(C(O)C2C=CC3C(=O)N(c4ccccc4)C(=O)C3N2Nc2ccccc2F)c2ccccc21 (stereo not given) | 0.512 | 0.23 | -0.798 | -0.834 | -0.056 | -0.69 | -1.2 (inactive) | 0.408 | -1.41 | 0.423 (inactive) | 0.68 | -1.34 (inactive) | -0.223 (inactive) | -0.349 (inactive) | 1.54 (inactive) | -0.86 (inactive) | 0.8 (inactive) | 0.86 (inactive) | 0.0072 | 0.439
C=CCC(OC(C)=O)[C@@H]1[C@@H](N(Cc2cc3ccccc3o2)C(=O)c2ccc(-c3ccccc3)cc2)c2cc(OCCCO)ccc2N1C(=O)c1ccc2ccccc2n1 (stereo not given in full) | 0.704 | 0.242 | 1.43 | 0.479 | -0.11 | 2.66 | 0.229 (inactive) | -0.202 | 1.32 | 0.967 (inactive) | -0.0694 | 0.848 (inactive) | 0.943 (inactive) | 0.706 (inactive) | 0.35 (inactive) | 0.913 (inactive) | 0.965 (inactive) | 0.553 (inactive) | 0.97 | -0.0818
